IMPase Li inh: qHTS Assay for Identifying the Cell-Membrane Permeable IMPase Inhibitors: Potentiation with Lithium | CHO-M1 cells, IP1 TR-FRET (IP-One), carbachol + lithium | Potency, µM (highest dose often 59.4 µM), inactives show at the highest dose activity, negative = IMPase inhibition, usual class: inhibitors | 210,000 compounds, 0.35% hits; active means well fitted curve in the direction sought with a large enough effect; inconclusive means small, poorly fitted or top-dose-only effect, or another doubt; inactive means no such curve, though single readings can be large; an effect the other way counts as inactive or inconclusive;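 further: IP1 builds up when IMPase is blocked and the TR-FRET signal falls; potency means the concentration at half of the fitted maximal effect; plate controls were basal vehicle for no effect and high inhibitor control for full effect; nearly all actives have a fitted effect of over 50% in size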
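CHO-M1, 2000 cells/well, 16–30 h culture; cpd + low Li+, 30 min 37C; lysis with d2-IP1/Eu-anti-IP1 Ab, 10 min RT; TR-FRET 665/620 ratio and 620 channel; AC50 via Hill.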
HPGD block: qHTS Assay for Inhibitors of HPGD (15-Hydroxyprostaglandin Dehydrogenase) | 15-hydroxyprostaglandin dehydrogenase [NAD(+)] (Homo sapiens), P15428 | purified HPGD, NADH fluorescence kinetic, PGE2 substrate | Potency, µM, without a hit: top-dose activity change, negative = inhibition, most hits filed as inhibitors | 150,000 compounds, 4.3% hits | AID 894, 2007; further: potency means the concentration at half of the fitted maximal effect
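NADH formation kinetics: reaction with 30 uM PGE2 and 1 mM NAD+ (final), 20 nM enzyme, Tris-HCl pH 8 with Tween 20, after 15 min compound preincubation at room temperature. Fluorescence change, last versus first of five reads.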
IMPase inh: qHTS Assay for Identifying the Cell-Membrane Permeable IMPase Inhibitors; CHO-M1 cells, IP1 accumulation, HTRF TR-FRET ratio; Inositol monophosphatase 1 (Rattus norvegicus), P97697; 120,000 tested, under 10 active; inhibition (IP1 accumulation), % at 46.1 µM; AID 901, 2007; active means well fitted curve in the direction sought with a large enough effect in the signal ratio, not every such curve was filed as active; inconclusive means small, poorly fitted or top-dose-only effect, or a change in a side signal; inactive means no such curve, though single readings can be large or run the other way; the % refers to the signal ratio;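 further: cells stimulated with carbachol in lithium chloride buffer; plate controls were DMSO basal wells for no effect and reference inhibitor wells for full effect; higher means more IMPase inhibition seen as more IP1 and lower FRET ratio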
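In this qHTS, compounds (final up to 46 uM) act on CHO-M1 cells that are then activated through the M1 receptor with carbachol, in pH 7.4 buffer containing 50 mM LiCl, for 30 min. IP1 accumulation is quantified by the IP-One immunoassay.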
PNC inhibitor: High Content Assay for Compounds that inhibit the Assembly of the Perinucleolar Compartment | PC3M PTB-GFP, PNC prevalence imaging, 16 h; stronger effect = lower value | activity change (PNC), negative = inhibition, % at 10 µM | 140,000 compounds, 3.1% hits;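 active means readout at or below -70, meaning at least 70% loss of cells showing the perinucleolar compartment, a nuclear body marking cancer cells; inconclusive means readout between -30 and a set limit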;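 further: plate controls were DMSO wells for no effect and camptothecin positive control wells for full effect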
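Read-out is percentage of cells bearing a perinucleolar compartment, from automated 20x imaging of fixed, Hoechst-stained PC3M PTB-GFP cells. Cells were seeded 4 h, then exposed 16 h to compound (23 nl of library stock) in duplicate plates.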
ALOX12 inhib: qHTS Assay for Inhibitors of 12-hLO (12-human lipoxygenase); AID 1452, 2008; 150,000 compounds, 0.12% hits; purified 12-hLO, xylenol orange hydroperoxide absorbance; Potency, µM (top dose mostly 57.1 µM), without a hit: at the top dose activity change, negative = inhibition, usual class: inhibitors; active means well fitted curve in the direction sought with a large enough effect; inconclusive means small, poorly fitted or top-dose-only effect, or another doubt; inactive means no such curve, though single readings can be large; an effect the other way counts as inactive or inconclusive; further: potency means the concentration at half of the fitted maximal effect; nearly all actives have a fitted effect of over 55% in size
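Lipoxygenase turnover measured by absorbance at 573 and 405 nm after Fe-XO development. Human 12hLO 150 nM, arachidonate 40 uM, pH 7.0 Hepes buffer with detergent; 15 min compound preincubation, 30 min reaction.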
ALDH1A1 inh: qHTS Assay for Inhibitors of Aldehyde Dehydrogenase 1 (ALDH1A1) | Aldehyde dehydrogenase 1A1 (Homo sapiens), P00352 | Purified ALDH1A1, NADH fluorescence, propionaldehyde substrate | Potency, µM (titrated, usually from 75.3 µM), without a hit: at the top dose activity, negative = inhibition, most hits filed as inhibitors | 220,000 compounds, 7.3% hits | AID 1030, 2008;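 further: potency means the concentration at half of the fitted maximal effect; plate controls were no enzyme wells and a reference inhibitor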
Target sequence (P00352 whole entry, looked up): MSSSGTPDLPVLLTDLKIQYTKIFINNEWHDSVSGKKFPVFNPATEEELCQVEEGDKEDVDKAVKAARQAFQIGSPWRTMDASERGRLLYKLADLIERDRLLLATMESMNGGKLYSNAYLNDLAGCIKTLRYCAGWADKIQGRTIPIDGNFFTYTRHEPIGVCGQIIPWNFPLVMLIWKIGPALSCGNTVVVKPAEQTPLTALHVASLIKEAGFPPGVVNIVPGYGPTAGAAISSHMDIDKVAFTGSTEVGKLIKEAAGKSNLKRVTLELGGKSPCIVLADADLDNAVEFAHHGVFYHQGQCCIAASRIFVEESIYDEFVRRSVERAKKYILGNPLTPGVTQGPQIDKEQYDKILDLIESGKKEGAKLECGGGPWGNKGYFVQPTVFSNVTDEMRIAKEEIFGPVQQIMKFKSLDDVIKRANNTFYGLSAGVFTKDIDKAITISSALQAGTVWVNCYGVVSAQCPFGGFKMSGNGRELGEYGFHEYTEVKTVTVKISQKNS
Active calls of the source: *; ? = inconclusive; · = no result given; [ ] = another dose, or the depositor's remark. A selection: hits, their analogues and other compounds. The true share with any hit is near 11%. Unless noted, the call rests on the fitted dose curve; in most records, active means well fitted inhibition curve with a large enough effect (not every such curve was filed as active); inconclusive means small, poorly fitted or top-dose-only effect, or another doubt; inactive means no such curve, though single readings can be large or run the other way. Unless noted, on the % scale 0 is the no-effect control and ±100 the full control effect.

SMILES	IMPase Li inh	HPGD block	IMPase inh	PNC inhibitor	ALOX12 inhib	ALDH1A1 inh
COc1ccc(CN2C(=O)/C(=C/c3ccncc3)SC2=S)cc1	14%	-20%	·	?	4%	10µM*
Cc1ccc(NC(=O)CN2C(=O)N/C(=C/c3ccco3)C2=O)cc1	-2%[38.3 µM]	-20%	2	55	-25%	25µM*
COC(=O)N[C@H](C[N+](=O)[O-])c1cccc(C)c1	8%	-8%	·	·	·	5%
COc1ccc(/C=N/NC(=O)c2nn(-c3ccc(C)c(C)c3)c(=O)c3ccccc23)cc1	23%[38.3 µM]	?	-7[1.84 µM]	?	0%	-10%
CCc1ccc(-c2csc3[n+]2CCN3C(C)=O)cc1	26%[38.3 µM]	14µM*	0	-5	-20%	?
O=S(=O)(Nc1ccc(Cl)cc1)c1ccc(NS(=O)(=O)c2ccc3c(c2)OCCO3)cc1	·	·	1	·	·	·
COC(=O)c1ccc2c(=O)n(CC3CCCO3)c(SCC(=O)Nc3ccccc3Cl)nc2c1 (stereo not drawn)	-5%[38.3 µM]	-9%	-9	19	-1%	16%
COc1ccccc1NC(=S)NC(=O)C(C)(C)C	·	·	-4	-26	13µM*	-1%
COCCN1Cc2cccc(C(=O)Nc3c(C)cc(C)cc3C)c2C1=O	-9%[38.3 µM]	-6%	-1	?	-6%	-1%
CCN(CC)c1ccc(C2=NNC(=O)CC2C)cc1[N+](=O)[O-] (stereo not drawn)	6%	-14%	-1	38	-2%	13µM*
O=C1c2ccccc2-c2ccc(C(=O)N3CCOCC3)cc21	14%[38.3 µM]	11µM*	7	?	-4%	-4%
Cc1ccccc1C(=O)NC(CC(C)C)C(=O)OCc1cc(=O)n2cc(Br)ccc2n1 (stereo not drawn)	-18%	-20%	-3	29	4%	-15%
Cc1nn2c(CN(C(=O)COc3ccccc3)c3ccccc3)nnc2c2ccccc12	1%	-22%	·	8	-5%	11µM*
Cn1c(CNC(=O)c2ccc(Cl)c(Cl)c2)nnc1SCC(=O)Nc1sc2c(c1C#N)CCCC2	26%[38.3 µM]	-22%	0	62	-1%	-17%
CCOC(=O)NNC(=S)Nc1c(C)n(C)n(-c2ccccc2)c1=O	·	·	·	·	·	2%
Cc1ccc(N(CCCCN2C(=O)c3ccccc3C2=O)C(=O)c2ccc(Cl)s2)cc1	5%	-8%	-8	-3	-2%	4%
Cc1onc(-c2ccccc2)c1C(=O)N1CCCSC1=Nc1ccccc1	42%[38.3 µM]	-20%	7	26	2%	11µM*
COc1cc2ccccc2cc1C(=O)Nc1ccc2oc(-c3ccc(F)cc3)nc2c1	·	·	-9	·	·	·
CC(=O)C1=C(C)NC(SCSc2ccccc2)=C(C#N)C1c1cccnc1 (stereo not drawn)	4%[38.3 µM]	-14%	4	-86*	-3%	?
CC(=O)C1=C(c2ccccc2)NC(=S)NC1c1ccc(O)c(O)c1 (stereo not drawn)	10%	·	·	·	·	?
Oc1ccccc1-c1csc(-c2ccccc2)n1	19%	·	·	·	·	-6%
[N-]=[N+]=CC(=O)COC(=O)c1ccccc1	3%	-1%	·	·	-1%[11.4 µM]	3%[13.5 µM]
CC(=O)C1=C(C)NC(SCC(=O)c2ccc(Cl)cc2)=C(C#N)C1CC(C)C (stereo not drawn)	?	-21%	?	3	-11%	14µM*
CCOc1cc(/C=C2/SC(=S)NC2=O)ccc1OC(=O)c1ccco1	21%	·	·	·	·	8.9µM*
